KB-3-1 cytotox: kills parental KB-3-1 adenocarcinoma cells; KB-3-1 viability, CellTiter-Glo ATP luminescence, 72 h; Potency, µM (titrated, usually from 46.1 µM), most hits filed as cytotoxic; actives 1.4% (n = 400,000); AID 1347075; further: nearly all actives have a fitted effect of over 60% in size
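Luminescent ATP read-out (CellTiter-Glo) measures survival of drug-naive KB-3-1 cells after 72 h compound exposure at 37 °C. Titration series was screened from lowest to highest concentration, with DMSO vehicle plates as background controls.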
SW480 rerep: induces DNA re-replication in SW480 colon adenocarcinoma cells; SW480 DNA re-replication, Hoechst DNA content imaging, 48 h; Potency, µM (top dose mostly 46.1 µM), most hits filed as activators; actives 1.8% (n = 340,000); AID 624297; further: nearly all actives have a fitted effect of over 55% in size
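First, 250 cells per well were seeded. Next, compound or vehicle (23 nL) was pinned in, plates sat 48 hr at 37 C. Finally Hoechst was added for 40 min before fluorescence scanning.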
HT1080-NT tox: kills 2HG-producing HT-1080-NT fibrosarcoma cells | AID 686970 | Potency, µM (top dose mostly 46.1 µM), hits mostly cytotoxic | actives 1.6% (n = 360,000) | HT-1080-NT fibrosarcoma viability, CellTiter-Glo ATP luminescence, 48 h;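 further: NT is the 2HG producing partner of a matched IDH1 knockdown line; nearly all actives have a fitted effect of over 55% in size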
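HT-1080-NT; 750 cells/well; 5% FBS RPMI; 48 h compound, 37 degrees C; CellTiter-Glo luminescence; curve fitting and curve-class assignment.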
KB-V1 MDR tox: kills drug-selected multidrug resistant KB-V1 cells; KB-V1 MDR cells viability, CellTiter-Glo, 72 h; Potency, µM (top dose mostly 46.1 µM), hits mostly cytotoxic; actives 3.4% (n = 400,000); further: nearly all actives have a fitted effect of over 60% in size
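KB-V1, DMEM (no phenol red) + 10% FBS; cpd pin-transferred, titration series; 72 h, 37 degrees C; CellTiter-Glo, luminescence. Data normalized, curve-fit.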
MCF10A rereplic: DNA re-replication induction in MCF 10a cells. Potency, µM (doses to about 46.1 µM), usual class: activators. MCF 10A DNA re-replication, Hoechst nuclear intensity, 48 h. actives 2.9% (n = 350,000); further: nearly all actives have a fitted effect of over 50% in size
HT1080 IDH1KD tx: kills HT-1080 cells with IDH1 knockdown. actives 2% (n = 360,000). AID 686971. HT-1080 IDH1 knockdown viability, ATP luminescence, 48 h. Potency, µM (series often up to 46.1 µM), most hits filed as cytotoxic
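Cytotoxicity counter-line: IDH1KD HT-1080, 48 h, CellTiter-Glo. Curves classed by r2, magnitude and activity.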
Each line names hits and unclear results; the compound was inactive in the other large screens. Only some compounds are listed: those with a hit (about 7.9% of all), similar ones and a draw of the others. The call rests on the fitted dose curve; in most records, active means well fitted curve in the direction sought with a large enough effect; inconclusive means small, poorly fitted or top-dose-only effect, or another doubt; inactive means no such curve, though single readings can be large; an effect the other way counts as inactive or inconclusive.

O=C(CN(Cc1ccccc1)S(=O)(=O)c1ccc2c(c1)OCCO2)N/N=C/c1ccc(F)cc1	HT1080-NT tox inconclusive
Cc1ccc(NC(=O)c2nc(S(=O)(=O)Cc3ccccc3F)ncc2Cl)cc1	KB-V1 MDR tox inconclusive (no result: SW480 rerep, HT1080-NT tox, MCF10A rereplic, HT1080 IDH1KD tx)
CCOCCCn1c(=N)c(S(=O)(=O)c2ccc(C)cc2)cc2c(=O)n3ccccc3nc21	KB-V1 MDR tox inconclusive (no result: SW480 rerep, HT1080-NT tox, MCF10A rereplic, HT1080 IDH1KD tx)
O=C1CCN2C=Nc3cccc4ccc1c2c34	KB-3-1 cytotox inconclusive, KB-V1 MDR tox 12µM
COc1ccc(-c2coc3c(C(=O)NCC(C)C)cccc23)c(C)c1	KB-3-1 cytotox inconclusive, HT1080-NT tox inconclusive, KB-V1 MDR tox 14.6µM, HT1080 IDH1KD tx inconclusive (no result: SW480 rerep, MCF10A rereplic)
COc1ccc(NC(=O)CSc2nc(=O)n(CCN3CCOCC3)c3c2CCCC3)c(OC)c1	KB-V1 MDR tox 8.2µM
O=C(Nc1ccc(N2CCN(C(=O)c3ccco3)CC2)cc1)c1cc(Br)ccc1Cl	KB-3-1 cytotox inconclusive, SW480 rerep inconclusive, HT1080-NT tox inconclusive, KB-V1 MDR tox 2.1µM, MCF10A rereplic inconclusive, HT1080 IDH1KD tx inconclusive
COc1ccc(/C=C/C(=O)c2cc(F)ccc2OC(=O)c2ccccc2)cc1OC	KB-3-1 cytotox inconclusive, SW480 rerep 1.3µM, HT1080-NT tox inconclusive, KB-V1 MDR tox inconclusive, MCF10A rereplic inconclusive, HT1080 IDH1KD tx 1.6µM
Cc1cc2c(cc(C(=O)OCC(=O)NCc3ccco3)n2C)s1	KB-3-1 cytotox 5.8µM, SW480 rerep 10µM, HT1080-NT tox 13µM, KB-V1 MDR tox 3.7µM, MCF10A rereplic inconclusive, HT1080 IDH1KD tx 10µM
C=CCC[C@H](Cc1ccc(F)cc1)C(=O)OC[C@@H](Cc1c[nH]c2ccccc12)NC(=O)[C@H](CC=C)CC(=O)N(CCO)Cc1ccccc1	KB-3-1 cytotox inconclusive, SW480 rerep inconclusive, HT1080-NT tox inconclusive, KB-V1 MDR tox inconclusive, MCF10A rereplic 18µM, HT1080 IDH1KD tx inconclusive
O=C(Nc1ccc(S(=O)(=O)N2CCOCC2)cc1)c1ccc([N+](=O)[O-])cc1Cl	SW480 rerep inconclusive, MCF10A rereplic inconclusive
O=C(O)c1ccc(NC2=C(n3nnc4ccccc43)C(=O)c3ccccc3C2=O)cc1	MCF10A rereplic inconclusive
Cc1ccc(C)c(/C=C/C(=O)c2ccccc(=O)c2O)c1	KB-3-1 cytotox 11.6µM, HT1080-NT tox inconclusive, KB-V1 MDR tox 8.2µM, MCF10A rereplic 18.4µM, HT1080 IDH1KD tx 14.6µM
CCCNC(=O)c1ccc(COc2ccc(C(C)(C)C)cc2)o1	HT1080-NT tox inconclusive, MCF10A rereplic inconclusive
CCn1nnc(-c2ccccc2NC(=O)c2cc(OC)c(OC)c(OC)c2)n1	SW480 rerep 15µM, MCF10A rereplic inconclusive
CC(=O)Nc1ccc(NC(=O)CCc2nc3ccccc3c(=O)[nH]2)cc1	none
CC(C)C1C(C#N)=C(N)Oc2n[nH]c(-c3ccc4ccccc4c3)c21 (stereo not given)	KB-3-1 cytotox inconclusive, SW480 rerep inconclusive, HT1080-NT tox inconclusive, KB-V1 MDR tox 8.2µM, HT1080 IDH1KD tx inconclusive
Oc1c(Br)cc(C=Nc2ccc3nc(-c4ccccc4)[nH]c3c2)c(O)c1Br	SW480 rerep inconclusive, MCF10A rereplic 21µM, HT1080 IDH1KD tx inconclusive
N=C1CCC(=N)c2c1c(O)c1ccccc1c2O	SW480 rerep inconclusive, HT1080-NT tox 23.1µM, HT1080 IDH1KD tx inconclusive
COc1ccc(NC(=O)C(Cc2ccccc2)NS(=O)(=O)c2ccc(Br)s2)cc1OC (stereo not given)	none (no result: SW480 rerep, HT1080-NT tox, MCF10A rereplic, HT1080 IDH1KD tx)
COc1cccc(C(=O)N/N=C(\C)CC(=O)Nc2ccc(N(C)C)cc2)c1	SW480 rerep inconclusive, HT1080-NT tox inconclusive
COc1ccc(NS(=O)(=O)c2ccc(C)c(C(=O)OC(C)C(=O)N3CCOCC3)c2)cc1 (stereo not given)	none
CCOC(=O)c1cc(-c2ccccc2)n(-c2cccc(C(=O)N(C)c3ccc(C)cc3)c2)c1C	KB-3-1 cytotox 16µM, KB-V1 MDR tox inconclusive (no result: SW480 rerep, HT1080-NT tox, MCF10A rereplic, HT1080 IDH1KD tx)
CC1CN(S(=O)(=O)c2cccc(C(=O)OCCOc3ccccc3)c2)CC(C)O1 (stereo not given)	KB-V1 MDR tox 12µM
CN(CC(=O)Nc1cccc(F)c1)C(=O)c1cccc2ccccc12	KB-V1 MDR tox 18µM
CCOC(=O)c1cc([N+](=O)[O-])c([N+](=O)[O-])cc1NC(C)=O	KB-3-1 cytotox inconclusive, SW480 rerep inconclusive, HT1080-NT tox 7.3µM, MCF10A rereplic 10µM, HT1080 IDH1KD tx inconclusive
Cc1ccc(S(=O)(=O)N2CCOCC2)cc1NC(=O)CNCc1ccccn1	none
CCOC(=O)c1cc2c(=O)n3ccccc3nc2n(CC2CCCO2)c1=NC(=O)c1cccc(C)c1 (stereo not given)	KB-V1 MDR tox inconclusive (no result: SW480 rerep, HT1080-NT tox, MCF10A rereplic, HT1080 IDH1KD tx)
COCCNC(=O)c1cc2c(c(-c3cccc(C#Cc4ccc(OC)c(OC)c4)c3)n1)[C@H](CCO)N(S(=O)C(C)(C)C)C2 (stereo not given in full)	HT1080-NT tox inconclusive, HT1080 IDH1KD tx inconclusive (no result: SW480 rerep, MCF10A rereplic)
CCc1ccc(N/C(SCc2cccc(F)c2)=C(/C#N)C(=O)NCc2ccco2)cc1	SW480 rerep inconclusive, KB-V1 MDR tox inconclusive
Cc1cccc(Cn2nnc(C(=O)Nc3cc(C)ccc3C)c2N)c1	KB-V1 MDR tox inconclusive (no result: SW480 rerep, HT1080-NT tox, MCF10A rereplic, HT1080 IDH1KD tx)
O=C1c2cccc3c(Cl)ccc(c23)C(=O)N1O	HT1080-NT tox 7.94µM
O=C(Nc1ncccc1O)c1ccc2c(c1)OCO2	KB-3-1 cytotox inconclusive
O=C(O)c1cccc(NS(=O)(=O)c2ccc3c(c2)C(=O)c2ccccc2C3=O)c1	none
O=C(NN(C(=O)c1ccccc1)c1cccs1)c1ccccc1	KB-V1 MDR tox inconclusive
Cc1cc(C)c2nc(-n3nc(C)cc3N)cc(C)c2c1	none
CCOC(=O)c1cccc(NC(=O)C2CCN(S(=O)(=O)c3cccs3)CC2)c1	KB-3-1 cytotox inconclusive, HT1080-NT tox inconclusive, KB-V1 MDR tox 7.3µM, HT1080 IDH1KD tx inconclusive
NC(=O)CN1CCCN(S(=O)(=O)c2ccc(Br)cc2)CC1	none
C=Cc1ccc(Cn2c(C)c(C(=O)NCc3ccc(C#N)cc3)sc2=O)cc1	KB-3-1 cytotox inconclusive, KB-V1 MDR tox 18.4µM (no result: SW480 rerep, MCF10A rereplic)
CC(=O)Nc1ccc(NC(=O)c2nc(S(=O)(=O)Cc3cccc(C)c3)ncc2Cl)cc1	KB-3-1 cytotox 5.2µM, SW480 rerep inconclusive, HT1080-NT tox 9.2µM, KB-V1 MDR tox inconclusive, HT1080 IDH1KD tx 5.8µM
CC(C)(CNC(=O)c1cccc(F)c1)CNC(=O)c1cccc(F)c1	KB-V1 MDR tox inconclusive
Cc1oc(-c2ccccc2)nc1Cn1cccc1C1=NC(c2ccccc2)CO1 (stereo not given)	KB-3-1 cytotox 16.4µM, SW480 rerep inconclusive, KB-V1 MDR tox 11.6µM, MCF10A rereplic inconclusive, HT1080 IDH1KD tx inconclusive
COC(=O)c1sc(=S)sc1C(=O)OC	HT1080-NT tox inconclusive, MCF10A rereplic inconclusive, HT1080 IDH1KD tx 31.6µM
CCc1cc2c(=O)[nH]c(N3CCCC3)nc2s1	SW480 rerep inconclusive

Screens: PubChem BioAssay, National Center for Advancing Translational Sciences (NCATS)
